Experimental data reported in PubChem BioAssay (NCI).
Compounds without any hit were thinned out: in the full panel of roughly 83,000, 20% have a hit.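 Compound tested at a single concentration for 48 hours in 96-well plates; a percent growth value below 10 was scored as active.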 Unmarked numbers belong to inactive results. Activity calls are given as the source filed them.

Tested on: ACHN renal
Test: NCI-60 one-dose screen, 48 h (100 = growth as untreated, 0 = no growth, -100 = all killed)
Settings: 10 µM unless noted
Method: Growth inhibition of the ACHN human tumor cell line is measured as a screen for anti-cancer activity. Cells are grown in 96 well plates and exposed to the test compound for 48 hours. Compounds are tested at a single concentration, which is 10^-5 M for most compounds. The reported endpoint is percent growth (GI% or GIPRCNT), where numbers from 0 - 100% represent growth inhibition, and numbers from -100% - 0 represent cell death. For example, a value of 40 represents 60% growth inhibition. A value of 0 means no net growth occurred over the course of the experiment. A value of -40 indicates 40% of cells at the beginning of the experiment died by the end of the experiment. A value of -100 means all cells are dead at the end of the experiment.
NCI-60 Human Tumor Cell Lines Screen was performed using the standard one-dose NCI protocol, which is described in more detail at https://dtp.cancer.gov/discovery_development/nci-60/default.htm.
Compounds with GIPRCNT values below 10 were considered active. Activity score was based on GIPRCNT using the following formula: […]
Score is 0 for GIPRCNT values of 100 or above, 50 for GIPRCNT values of 0, and 100 for GIPRCNT values of -100.

Point of comparison: `O=C(/C(=C/c1ccc([N+](=O)[O-])cc1)SCc1ccc(Cl)cc1)c1ccc(F)cc1`, growth 54%. Against it:
- COC(=O)/C=C/c1cc(OC)c2c(c1)[C@@H](C(=O)OC)[C@H](c1ccc(OC)c(OC)c1)O2 — lower, 44.4%
- COc1ccc(C(=O)c2cc(F)c(F)c(OC)c2F)cc1OC(=O)CCl — higher, 59.8%
- Cc1nc2sc(C(=O)Nc3ccccc3Cl)c(N)c2cc1C(C)O (stereo not given) — higher, 96.2%
- OCCNc1nc(NCCO)nc(Nc2ccc(C3=NN(c4cc(Cl)cc(Cl)c4)C(c4ccccc4)C3)cc2)n1 (stereo not given) — lower, 42.2%
- O=C(O)c1cn(C2CC2)c2cc(N3CCN(C(=O)CSc4nnc(-c5ccc(Cl)cc5)n4-c4ccccc4)CC3)c(F)cc2c1=O — higher, 108%
- COC(=O)/C=C1\SC(=Nc2cccc(Cl)c2)N(CCc2c[nH]c3ccccc23)C1=O — higher, 63.9%
- O=C1NCc2ccc3c(-c4cccc(Cl)c4)c[nH]c3c21 — lower, 48.4%
- COc1ccc(-c2nc(C#N)c(NCC(c3ccco3)N3CCCC3)o2)cc1 (stereo not given) — lower, 43.9%
- C#C[C@@]1(O)[C@@H](CO)O[C@@H](n2cc(-c3ccco3)c3c(N)ncnc32)[C@@H]1O — higher, 90.2%
- O=C(O)COc1ccc2c(=O)c3sc4c(=O)c5ccccc5c(=O)c4c3c(=O)c2c1 — higher, 62.7%
- CC1CCN(CCCCCOc2ccc3oc4ccccc4c(=O)c3c2)CC1 — higher, 95.3%
- COc1ccc2c(c1)/C(=C1\S/C(=N/c3nnc(C)s3)NC1=O)C(=O)N2Cc1ccc(Cl)cc1 — higher, 55.3%
- O=C(NCc1ccccc1)c1ccc2c(c1)NC(=O)[C@@H]1CCCN21 — higher, 98.7%
- CN1CCN(S(=O)(=O)O[C@@H]2C(=O)N(c3cc4c5ccccc5ccc4c4ccccc34)[C@H]2c2ccc(F)cn2)CC1 — higher, 92.1%
- CNc1cccc2c1C(=O)c1cccc(N)c1C2=O — higher, 72.2%
- O=CN1N=C(c2ccc3c(c2)OCO3)CC1c1cccc(Nc2ccnc3cc(C(F)(F)F)ccc23)c1 (stereo not given) — higher, 85.8%
- O=C(CCc1nnco1)c1nc2ccc([N+](=O)[O-])cc2[nH]1 — higher, 101%
- CCOC(=O)C1CCN(S(=O)(=O)/N=C2/NC(=O)NC2=C(Cl)Cl)CC1 — lower, 14.2%
- COCCOCCOCc1n(Cc2ccc3ccccc3n2)c2ccccc2[n+]1Cc1ccc2ccccc2n1 — higher, 97.6%
- COC1=CC2C=C(C3N(c4ccccc4)NC(=O)[C@@H]4CCCN34)C(=O)NC2C=C1 (stereo not given in full) — higher, 102%
- O=c1[nH]c2ccccc2cc1-c1nc2ccc(Cl)cc2[nH]1 — lower, 27%
- O=c1[nH]c2ccccc2cc1-c1nc2ccncc2[nH]1 — higher, 72.2%
- O=c1c2ccccc2oc2ccc(OCCCCCCN3CCCCCC3)cc12 — higher, 65.7%
- COc1ccc2nc(-c3ccc(OC)c(OC)c3)cc(-c3nnc(SCC(=O)Nc4ccc(C(C)=O)cc4)o3)c2c1 — higher, 101%
- O=C(CN1N=C(c2ccc(F)cc2)CCC1=O)Nc1nccs1 — higher, 107%
- CC(/C=C/c1ccccc1)=N/NC(=O)c1ccncc1 — higher, 111%
- COc1ccc2c(c1)C1(C(=O)N2)C(C#N)=C(c2ccccc2)Nc2c1c(-c1ccccc1)nn2-c1ccccc1 (stereo not given) — higher, 88.2%
- CN(C)CCCn1c2c(c3cc(-c4cccc(S(N)(=O)=O)c4)ccc3c1=O)C(=O)c1ccccc1-2 — higher, 57.2%
- CCOC(=O)C(=Cc1c(-c2ccccc2)[nH]c2ccccc12)C(=O)OCC — the same, 54%
- Oc1ccc(CNNc2ccnc3c(O)cccc23)c2cccnc12 — lower, 15.2%
- COc1ccc2[nH]c3nc4cnccc4cc3c2c1 — higher, 98.3%
- COc1ccc(-c2[nH]c3ccccc3c2C=C(C#N)C#N)cc1 — lower, 43%
- C=C(C)[C@@H]1CC[C@]2(C(N)=O)CC[C@]3(C)[C@H](CC[C@@H]4[C@@]5(C)CCCNC(C)(C)[C@@H]5CC[C@]43C)[C@@H]12 — higher, 88.9%
- COc1cc2cc(c1Cl)N(C)C(=O)C[C@H](OC(=O)[C@H](C)N(C)C(=O)CCS)C[C@]1(C)O[C@H]1[C@H](C)[C@@H]1C[C@@](O)(NC(=O)O1)[C@H](OC)/C=C/C=C(\C)C2 — lower, 25.4%

`CCCCn1c2cc(OCc3cn(-c4ccc(Cl)cc4)nn3)ccc2c2ccnc(C)c21` was tested, and the growth was -47.5% (active).
`Cn1nc(C(F)(F)F)c(-c2cc(C(F)(F)F)cc(C(F)(F)F)c2)c1-c1ccc(OCc2ccc(Cl)cc2)cc1O` was tested, and the growth was 7.22% (active).
With `N#Cc1ccc(N2Cc3cc(Cl)ccc3OC3=C2C(=O)N(Cc2ccc(F)cc2)C3=O)cc1` the growth was -92.9% (active).
For `Cn1cc(-c2ccc3c(c2)ncn3-c2ccc(CC(=O)Nc3cc(C(C)(C)C)on3)cc2)cn1`, the growth was 6.24% (active).
With `CNS(=O)(=O)c1cccc(-c2ccc3c4c(n(C)c(=O)c3c2)-c2ccccc2C4=O)c1` the growth was 0.944% (active).
